Bioassay records as filed in PubChem BioAssay.
Rows were chosen to be rich in hits. Some 7.5% of all compounds tested hit in one or more screens of this group.
VP16 counter – inhibits Gal4-VP16 luciferase reporter, ROR gamma counter-screen. Potency, µM (series often up to 53.6 µM), for the others: at the top dose activity, negative = inhibition, most hits filed as inhibitors. actives 3.5% (n = 310,000). Drosophila S2 Gal4-VP16 UAS-luciferase, luminescence, 20 h;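 further: Gal4-VP16 expression switched on by copper sulfate through the metallothionein promoter; potency means the concentration at half of the fitted maximal effect; nearly all actives have a fitted effect of over 50% in size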
RORgamma inh – inhibitors of mouse ROR gamma transcriptional activity; P51450; Drosophila S2 Gal4-RORgamma UAS-luciferase reporter, 20 h; Potency, µM (doses to about 53.6 µM), for inactives: at the highest dose activity change, negative = inhibition, actives largely listed as inhibitors; actives 5.4% (n = 310,000); further: potency means the concentration at half of the fitted maximal effect; nearly all actives have a fitted effect of over 60% in size
Target sequence (P51450 whole entry, looked up, the tested form may be a part): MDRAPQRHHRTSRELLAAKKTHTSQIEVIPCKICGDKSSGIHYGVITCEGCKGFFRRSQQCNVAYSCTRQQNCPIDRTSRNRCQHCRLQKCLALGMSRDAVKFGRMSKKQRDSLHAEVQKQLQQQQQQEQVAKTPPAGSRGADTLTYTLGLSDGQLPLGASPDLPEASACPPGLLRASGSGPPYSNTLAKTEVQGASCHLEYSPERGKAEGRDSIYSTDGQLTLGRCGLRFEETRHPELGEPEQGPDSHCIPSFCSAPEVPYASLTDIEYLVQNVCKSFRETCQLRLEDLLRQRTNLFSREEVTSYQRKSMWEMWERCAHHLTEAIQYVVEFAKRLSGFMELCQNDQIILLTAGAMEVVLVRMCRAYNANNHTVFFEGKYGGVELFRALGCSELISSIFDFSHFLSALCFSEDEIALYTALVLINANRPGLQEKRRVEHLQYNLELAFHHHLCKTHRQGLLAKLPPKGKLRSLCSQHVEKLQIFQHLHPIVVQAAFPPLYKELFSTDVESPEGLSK
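ROR gamma transcriptional activity was tracked as Gal4-UAS luciferase output in stably transfected Drosophila Schneider cells, with compound added 1 hr before 700 uM copper sulfate induction and a 20 hr ambient-temperature incubation.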
ELG1 DNA repair – inhibitors of ELG1-dependent DNA repair in HEK293T cells; HEK293T ELG1-luciferase reporter, luminescence, 16 h; DNA damage induced by 5-fluorouridine; Potency, µM (highest dose often 46.1 µM), inactives show top-dose activity change, negative = inhibition, actives largely listed as inhibitors; actives 2.3% (n = 330,000); further: potency means the concentration at half of the fitted maximal effect; nearly all actives have a fitted effect of over 55% in size
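Overnight (16 hr) co-exposure of 2,000 cells/well to 5-fluorouridine and compound at 37 °C preceded detection. Luciferase was quantified via ONE-Glo luminescence; loss of signal denotes inhibition.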
B2AR arrestin – recruits beta-arrestin to the human beta2-adrenergic receptor | P07550 | actives 0.02% (n = 330,000) | Potency, µM (series often up to 46.1 µM), without a hit: at the top dose activation, actives largely listed as activators | beta-arrestin recruitment to beta2AR, cell-based reporter;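 further: potency means the concentration at half of the fitted maximal effect; 0% = DMSO controls and full agonism = EC100 isoproterenol or metaproterenol; nearly all actives have a fitted effect of over 65% in size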
TSHR antagonist – blocks TSH signaling through the human TSH receptor. TSHR-expressing cells, TSH-stimulated cAMP HTRF, 2 h; stronger effect = lower value. activity change, negative = inhibition, % at 11.5 µM. actives 0.2% (n = 330,000);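 active means activity change below a set negative limit, meaning inhibition stronger than a set level, cut at about -70% in these data; inconclusive means activity change between two set negative limits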
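Competitive HTRF cAMP read-out (cryptate anti-cAMP antibody, cAMP-d2; 30 min, room temperature) in freshly harvested TSHR cells. Compounds added before TSH at EC80 (4nM final), followed by 2 hours' incubation at 37 deg C.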
Starred values were filed as active, the others as inactive; u = inconclusive; x = no result given; [ ] = remark or other dose. Unless noted, the call rests on the fitted dose curve; in most records, active means well fitted curve in the direction sought with a large enough effect; inconclusive means small, poorly fitted or top-dose-only effect, or another doubt; inactive means no such curve, though single readings can be large; an effect the other way counts as inactive or inconclusive. Unless noted, on the % scale 0 is the no-effect control and ±100 the full control effect.

SMILES | VP16 counter | RORgamma inh | ELG1 DNA repair | B2AR arrestin | TSHR antagonist
Nc1ccn([C@@H]2O[C@H](CO)[C@H](O)C2(F)F)c(=O)n1 | -6% | -2% | x | x | x
Cc1ccc(NC(=S)N2CCCC2)cc1C | -18% | u | u | 0% | 11
O=C(NCc1ccccn1)C(=O)NCC1OCCN1S(=O)(=O)c1ccc([N+](=O)[O-])cc1 (centres undefined) | 6% | -18% | -3% | 0% | 7
Cc1c(C(=O)NCc2ccccc2)oc2ccc(S(=O)(=O)N3CCC4(CC3)OCCO4)cc12 | 12%[0.365 µM] | 37% | 4.1µM* | 0% | -13
CCNc1ncc2nc(-c3ccccc3)c(=O)n(-c3ccc(OC)cc3)c2n1 | 5% | -4% | x | x | x
CCc1noc(C)c1C(=O)N1CCN(S(=O)(=O)c2ccc(Br)cc2Cl)CC1 | x | x | 0% | -1% | 13
Cc1ccc2nc(CSc3nc(C)ccc3C#N)[nH]c2c1 | 2µM* | 3.5µM* | u | -1% | -4
C[C@H](NC(=O)c1[nH]cnc1C(=O)N[C@H](C)c1ccccc1)c1ccccc1 | x | x | 2% | 0% | -7
CC(NC(=O)c1ccccc1Cl)C(=O)OCc1cn2cc(Cl)ccc2n1 (centres undefined) | x | x | 17% | 0% | 6
CCC(=O)Nc1cccc(C(=O)/C=C/c2ccc(F)cc2)c1 | u | u | -3% | 0% | 9
CSc1nsc(SC)c1C(=O)Nc1ccc(C(C)(C)C)cc1 | u | 42% | 18µM* | 0% | -10
O=c1c2ccccc2nc(COc2ccccc2)n1/N=C/c1cn[nH]c1-c1ccccc1 | -5% | 14% | 6.5µM* | -1% | -13
C=CCNc1ncnc2c1[nH]c1ccccc12 | u | 38% | u | 0% | -11
C[C@H](CO)N1C[C@H](C)[C@@H](CN(C)C(=O)Nc2ccc3c(c2)OCO3)Oc2c(NC(=O)Nc3ccccc3)cccc2C1=O | x | x | 6.5µM* | -1% | -7
Cc1sc2ncnc(NCCN3CCOCC3)c2c1C | -12% | 34% | 18µM* | -1% | 1
Cc1c(/C=N\NC(=O)c2cccc(F)c2)cnn1C | 16% | -1% | 19% | -1% | 6
CN(Cc1ccc(C(C)(C)C)cc1)C(=O)C1CSC2(C)CCC(=O)N12 (centres undefined) | x | x | u | 0% | -4
CC1=N/C(=C\c2ccc([N+](=O)[O-])cc2)C(=O)N1c1cc(Cl)ccc1C | -14% | 24% | 3% | 0% | -22
Cc1nn(-c2ccccc2Cl)c(Cl)c1/C=N/Nc1nc2ccccc2s1 | 0.32µM* | 1µM* | u | 0% | -2
CCCC(=O)Nc1nnc(CCc2ccccc2)s1 | 3% | 18% | 22% | 0% | -89*
CC(C)C(c1nnnn1C(C)(C)C)N1CCC(Cc2ccccc2)CC1 (centres undefined) | 22µM* | u | u | -1% | 8
COc1cc(C(=O)Nc2nncs2)cc(OC)c1OC | -1% | -16% | 8% | -1% | -5
Nc1nc2c(ncn2C2OC(CO)CC2O)c(=O)[nH]1 (centres undefined) | u | 20µM* | x | x | x
O=c1cc(N=Nc2ccc(Cl)cc2)[nH]c(=O)[nH]1 | 4µM* | 2.5µM* | 23µM* | -1% | -14
Cc1ccc(SC(=O)c2c([N+](=O)[O-])c(C)nn2C)cc1 | 3.5µM* | 4µM* | -1% | 0% | 11
N#C/C(C(N)=O)=c1/ccc2c(c1)N1C3=C(CCCC3)CC3CCCCC31N=2 (centres undefined) | u | -44% | 21µM* | 0% | -32
O=S(=O)(c1ccc(NC(=S)N2CCN(c3ccc(O)cc3)CC2)cc1)N1CCOCC1 | -4% | 35% | 8.2µM* | 0% | -8
CCCCN1CNC(=S)N(Cc2ccccc2)C1 | 5.6µM* | 4µM* | 10% | 1% | 1
CCCn1c(-c2ccc(F)cc2)n[nH]c1=S | 1% | u | -11% | u | 8
COc1ccc2c(c1)O[C@@H](c1cccc(C(F)(F)F)c1)[C@H](OC(=O)NCCOc1ccccc1)C2=O | -11% | 13% | x | x | x
